Measured values reported in PubChem BioAssay AID1159580 (chemical genetic matrix, 2015).
Hit rate of the full screen: of about 5,500 compounds, about 2,000 (36%) were called active. About 18% were inconclusive and are not listed. The list shows a part of the results. Values without a mark were called inactive. Rule as the data show it: active = normalized growth mostly below about 0.91 (no sharp cut-off); inconclusive = no clear call, values can overlap the other calls; inactive = mostly above about 0.92.

Experiment: chemical genetic growth profiling, strain panel (AID 1159580);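 also: tested at 20 µM; growth read once vehicle control cultures reached saturation at 30 °C; 1 = growth at the plate median or of vehicle wells; lower values mean less growth of the strain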
Details: growth OD
[1] = S. cerevisiae deletion strains, locus YAL013W, strain DEP1, active compounds read low
[2] = S. cerevisiae deletion strains, locus YDR150W, strain NUM1, active compounds read low
[3] = S. cerevisiae deletion strains, locus YGR229C, strain SMI1, active compounds read low
[4] = S. cerevisiae deletion strains, locus YHR030C, strain SLT2, active compounds read low
[5] = S. cerevisiae deletion strains, locus YJR075W, strain HOC1, active compounds read low
[6] = S. cerevisiae deletion strains, locus YNL322C, strain KRE1, active compounds read low
[7] = S. cerevisiae deletion strains, locus YPL055C, strain LGE1, active compounds read low
[8] = S. cerevisiae deletion strains, locus YPL241C, strain CIN2, active compounds read low
[9] = S. cerevisiae deletion strains, locus YAL040C, strain CLN3, active compounds read low
[10] = S. cerevisiae deletion strains, locus YCL061C, strain MRC1 (second series), active compounds read low
[11] = S. cerevisiae deletion strains, locus YDR363W, strain ESC2, active compounds read low
[12] = S. cerevisiae deletion strains, locus YER002W, strain NOP16, active compounds read low
[13] = S. cerevisiae deletion strains, locus YMR307W, strain GAS1, active compounds read low
[14] = S. cerevisiae deletion strains, locus YNL128W, strain TEP1, active compounds read low
[15] = S. cerevisiae deletion strains, locus YNL175C, strain NOP13, active compounds read low
[16] = S. cerevisiae deletion strains, locus YNL197C, strain WHI3, active compounds read low
[17] = S. cerevisiae deletion strains, locus YNL224C, strain SQS1, active compounds read low
[18] = S. cerevisiae deletion strains, locus YOR083W, strain WHI5 (second series), active compounds read low
[19] = S. cerevisiae deletion strains, locus YHR079C, strain IRE1, active compounds read low
[20] = S. cerevisiae deletion strains, locus YJL095W, strain BCK1, active compounds read low
[21] = S. cerevisiae deletion strains, locus YJR066W, strain TOR1, active compounds read low
[22] = S. cerevisiae deletion strains, locus YLR113W, strain HOG1, active compounds read low
[23] = S. cerevisiae deletion strains, locus YNL183C, strain NPR1, active compounds read low
[24] = S. cerevisiae deletion strains, locus YOR231W, strain MKK1, active compounds read low
[25] = S. cerevisiae deletion strains, locus YPL256C, strain CLN2, active compounds read low

CCOC(=O)c1cnc2cc(C)nn2c1C
normalized growth [1]: 0.994
normalized growth (S. cerevisiae deletion strains, locus YBR229C, strain ROT2, active compounds read low): 0.994
normalized growth (S. cerevisiae deletion strains, locus YCL061C, strain MRC1, active compounds read low): 0.999
normalized growth (S. cerevisiae deletion strains, locus YDL101C, strain DUN1, active compounds read low): 0.997
normalized growth [2]: 0.964
normalized growth (S. cerevisiae deletion strains, locus YEL061C, strain CIN8, active compounds read low): 0.997
normalized growth (S. cerevisiae deletion strains, locus YGR078C, strain PAC10, active compounds read low): 1
normalized growth [3]: 0.983
normalized growth [4]: 0.986
normalized growth (S. cerevisiae deletion strains, locus YHR087W, strain rtc3, active compounds read low): 1.01
normalized growth (S. cerevisiae deletion strains, locus YJL187C, strain SWE1, active compounds read low): 1.01
normalized growth (S. cerevisiae deletion strains, locus YJR043C, strain POL32, active compounds read low): 1.01
normalized growth [5]: 0.998
normalized growth (S. cerevisiae deletion strains, locus YKL190W, strain CNB1, active compounds read low): 0.992
normalized growth (S. cerevisiae deletion strains, locus YLR039C, strain RIC1, active compounds read low): 0.987
normalized growth (S. cerevisiae deletion strains, locus YLR058C, strain SHM2 (second series), active compounds read low): 1
normalized growth (S. cerevisiae deletion strains, locus YLR085C, strain ARP6, active compounds read low): 0.944
normalized growth (S. cerevisiae deletion strains, locus YLR262C, strain YPT6, active compounds read low): 0.99
normalized growth (S. cerevisiae deletion strains, locus YML094W, strain GIM5, active compounds read low): 0.953
normalized growth (S. cerevisiae deletion strains, locus YMR219W, strain ESC1, active compounds read low): 0.991
normalized growth (S. cerevisiae deletion strains, locus YMR263W, strain SAP30, active compounds read low): 1
normalized growth (S. cerevisiae deletion strains, locus YNL298W, strain CLA4 (second series), active compounds read low): 0.996
normalized growth [6]: 0.994
normalized growth (S. cerevisiae deletion strains, locus YNR030W, strain Alg12, active compounds read low): 0.981
normalized growth (S. cerevisiae deletion strains, locus YOL006C, strain TOP1, active compounds read low): 0.965
normalized growth [7]: 0.909
normalized growth [8]: 0.956
normalized growth (S. cerevisiae deletion strains, locus YPR135W, strain CTF4, active compounds read low): 1.01
normalized growth (S. cerevisiae strains, strain wild type, active compounds read low): 0.991

CCCCNc1c(C(=O)OCC)c(C)nc2c1cnn2CC
normalized growth [9]: 0.933
normalized growth [10]: 0.998
normalized growth [2]: 0.999
normalized growth [11]: 1.01
normalized growth [12]: 0.998
normalized growth [3]: 1.01
normalized growth [5]: 1.01
normalized growth [13]: 0.998
normalized growth [14]: 0.959
normalized growth [15]: 0.941
normalized growth [16]: 0.947
normalized growth [17]: 0.951
normalized growth [6]: 1
normalized growth [18]: 0.845 (active)
normalized growth [7]: 1.01
normalized growth [8]: 0.993

CCOC(=O)c1cnc2c(cnn2CC)c1NN=C(C)C
normalized growth [1]: 0.918
normalized growth [9]: 1.01
normalized growth [10]: 0.943 (active)
normalized growth [11]: 0.918
normalized growth [12]: 0.959
normalized growth [3]: 0.76 (active)
normalized growth [13]: 0.856 (active)
normalized growth (S. cerevisiae deletion strains, locus YNL153C, strain GIM3, active compounds read low): 0.909
normalized growth [15]: 0.961
normalized growth [16]: 0.976
normalized growth [17]: 0.97
normalized growth [18]: 0.844 (active)
normalized growth [7]: 0.966
normalized growth [8]: 0.964

CCN(CC)CC#CCOC(=O)C(O)(c1ccccc1)C1CCCCC1 (stereo not drawn)
normalized growth [1]: 1
normalized growth [9]: 1
normalized growth [10]: 1
normalized growth [2]: 1
normalized growth [11]: 1.01
normalized growth [12]: 1.06
normalized growth [4]: 0.985
normalized growth [19]: 0.996
normalized growth [20]: 1.05
normalized growth [21]: 0.927
normalized growth [22]: 1.04
normalized growth [14]: 1.11 [resistant] (active)
normalized growth [15]: 1.06
normalized growth [23]: 0.96
normalized growth [16]: 1.05
normalized growth [17]: 1.02
normalized growth [18]: 0.998
normalized growth [24]: 0.989
normalized growth [7]: 1
normalized growth [8]: 1
normalized growth [25]: 1

CC[N+](C)(CC)CCOC(=O)C(O)(c1ccccc1)C1CCCCC1 (stereo not drawn)
normalized growth [4]: 0.989
normalized growth [19]: 1
normalized growth [20]: 0.982
normalized growth [21]: 0.901
normalized growth [22]: 1.03
normalized growth [23]: 0.913
normalized growth [24]: 0.988
normalized growth [25]: 0.989
